Out of some 16,000 compounds screened, about 4,000 (25%) were called active. Not shown: some 26% with an inconclusive outcome. The call rests on the fitted dose curve; in most records, active means well fitted curve in the direction sought with a large enough effect; inconclusive means small, poorly fitted or top-dose-only effect, or effect the other way; inactive means no such curve, though single readings can be large or run the other way. A selection follows.
What follows are compounds tested against Cytochrome P450 2C9 (Homo sapiens) (UniProt P11712) (assay: Cytochrome panel assay with activity outcomes). Conditions: recombinant CYP, pro-luciferin dealkylation, luminescence, p450-cyp2c9; series mostly up to 57.1 µM.
On the % scale 0 is the no-effect control and ±100 the full control effect.

Sequence of Cytochrome P450 2C9 (Homo sapiens) (P11712 whole entry, looked up): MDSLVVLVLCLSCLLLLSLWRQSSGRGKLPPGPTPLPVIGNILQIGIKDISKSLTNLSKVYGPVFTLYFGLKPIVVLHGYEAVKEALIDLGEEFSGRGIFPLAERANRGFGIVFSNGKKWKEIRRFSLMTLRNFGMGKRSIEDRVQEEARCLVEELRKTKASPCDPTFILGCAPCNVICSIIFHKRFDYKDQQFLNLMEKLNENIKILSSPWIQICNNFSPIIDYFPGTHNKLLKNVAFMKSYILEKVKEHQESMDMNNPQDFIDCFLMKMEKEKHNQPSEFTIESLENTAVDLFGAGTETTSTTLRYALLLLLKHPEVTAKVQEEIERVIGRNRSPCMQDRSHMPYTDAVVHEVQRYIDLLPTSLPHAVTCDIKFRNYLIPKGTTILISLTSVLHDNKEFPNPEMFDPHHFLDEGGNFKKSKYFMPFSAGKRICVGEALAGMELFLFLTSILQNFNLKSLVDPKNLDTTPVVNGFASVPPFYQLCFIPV

AC50, inactive:
COc1ccc(NC(=O)N2CCC3(CC2)CCN(C(=O)c2ccco2)CC3)cc1
CC(C)(C)NC[C@H](O)COc1cccc2c1CCCC2=O
CCOc1ccccc1NC(=O)C(=O)NCC1CCCN1CC (stereo not given)
C[C@H](NC[C@H](O)CP(=O)(O)CC1CCCCC1)c1ccc(Cl)c(Cl)c1
C[C@H](NCCC(c1ccccc1)c1ccccc1)c1ccccc1
CN1CCN(S(=O)(=O)c2cc([N+](=O)[O-])ccc2N2CCCCCC2)CC1
CCN(CC)CCOC(=O)C1(C2CCCCC2)CCCCC1
Cc1ccc(C(=O)NCc2ccc(N3CCN(C(=O)OC(C)(C)C)CC3)cc2)cc1
O=C(NCC1CCCO1)/C(=C\c1ccco1)NC(=O)c1ccccc1 (stereo not given)
CCOC(=O)c1oc2ccccc2c1NC(=O)c1ccc2c(c1)OCO2
CC(C)c1cccc2cc3c(nc12)-c1cccc(=O)n1C3
CCN(CC)C(=O)CSc1nnc(CNc2ccc(F)cc2)o1
CCCC[C@@H]1C[C@H]1C(NC(=O)Cc1ccccc1)c1ccc(-c2ccccc2)cc1 (stereo not given in full)
O=C1CC(c2ccc3c(c2)OCO3)CN1 (stereo not given)
COc1cc2nc(N3CCN(C(=O)OCc4ccccc4)[C@H](C(=O)NC(C)(C)C)C3)nc(N)c2cc1OC
COc1cccc(NC(=O)CSc2nc3c(c(-c4ccco4)c2C#N)CCCC3)c1
COc1ccc([C@@H]2Sc3ccccc3N(CCN(C)C)C(=O)[C@@H]2OC(C)=O)cc1
O=c1cc(N2CCOCC2)oc2c(-c3ccccc3)cccc12
CCOc1ccc(C(=O)CN2CCN(S(=O)(=O)c3ccc(F)cc3)CC2)cc1
Cc1cc2nc(C3CCCN(C(=S)Nc4ccccc4)C3)[nH]c2cc1C (stereo not given)
CCn1c(-c2ccc3ncccc3c2)n[nH]c1=S
Clc1ccc2c(c1)C(N1CCNCC1)=Nc1ccccc1O2
O=C(c1ccco1)N1CCC2(CC1)CN(c1ccc(-c3ccccc3)cc1)C2
CS(=O)(=O)N1CCC[C@@]2(CCN(c3ccccn3)C2)C1
CC(C)n1c(=O)c2c(O)cc(=O)oc2c2ccccc21
O=C(/C=C/c1ccc(Br)cc1)NC1CCCCCC1
Cc1cc2cc(C)c3nnc(SCC(=O)NCc4ccc5c(c4)OCO5)n3c2cc1C

AC50, active:
C[C@H](Cc1ccc(O)c(O)c1)[C@@H](C)Cc1ccc(O)c(O)c1 12.6 µM
CC(C)c1nnc(NC(=O)c2sc3ccccc3c2Cl)s1 12.6 µM
Cc1cc(NC(=O)CSc2nnc(-c3ccccc3)n2Cc2ccco2)no1 10 µM
Cc1ccc(C(=O)N2CCN(c3ccc(C(F)(F)F)cn3)CC2)cc1 15.8 µM
O=C(c1ccc(F)cc1)C1CCN(C(=S)Nc2ccccc2)CC1 8.91 µM
Cn1nc(-c2ccc(N3CCOCC3)c(NS(=O)(=O)c3ccc(Cl)cc3)c2)c2ccccc2c1=O 1 µM
Cc1ccc(NS(=O)(=O)c2cc(C(=O)NCc3ccccn3)ccc2Cl)cc1 17.8 µM
CCCC[C@@H]1C[C@H]1C(NC(=O)c1cccs1)c1ccc(-c2ccccc2)cc1 (stereo not given in full) 1.58 µM
Fc1cc2nc(-c3ccncc3)[nH]c2cc1F 7.94 µM
COc1ccc(/C=C2/S/C(=N/N=C3\CC4CCC3(C)C4(C)C)NC2=O)cc1 (stereo not given) 8.91 µM
O=C(O)c1c(Cl)c(Cl)c(Cl)c(Cl)c1C(=O)Nc1ccc2cn[nH]c2c1 0.0794 µM
CCOC(=O)c1cc(CC)sc1NC(=O)C(c1ccccc1)c1ccccc1 6.31 µM
C=CCSc1nnc2c(n1)OC(c1c(C)[nH]n(-c3ccccc3)c1=O)Nc1ccccc1-2 (stereo not given) 0.447 µM
COc1ccccc1OCCn1cc(C(=O)c2ccco2)c2ccccc21 0.562 µM
COC(=O)c1ccc(C23CC2(C(NP(=O)(c2ccccc2)c2ccccc2)c2ccccc2)C3)cc1 (stereo not given) 10 µM
O=C(c1ccc([N+](=O)[O-])cc1)[C@@H](Br)[C@@H](Br)c1ccnc2ccccc12 3.16 µM
Cc1ccc(NC(=O)NNC(=O)Cn2nc(-c3ccccc3)c(-c3ccccc3)c(C#N)c2=O)cc1 3.16 µM
O=C(Nc1ccccc1)/C(=C\c1ccncc1)NC(=O)c1ccccc1 0.2 µM
CCOC(=O)N1CCN(S(=O)(=O)c2ccc(C(=O)Nc3ccc(F)cc3F)cc2)CC1 15.8 µM
O=C(C1=C(O)C(=O)N(Cc2ccco2)C1c1ccccc1)c1cccs1 (stereo not given) 8.91 µM
CN1CCN2c3ncccc3Cc3ccccc3C2C1 (stereo not given) 0.0501 µM
CCOc1ccc(N(C(C)C(=O)N/N=C(\C)c2cccc(NC(=O)c3ccccc3)c2)S(C)(=O)=O)cc1 (stereo not given) 3.98 µM
CCCC[C@@H]1C[C@H]1C(NC(=O)c1ccco1)c1ccc(Cl)cc1 (stereo not given in full) 3.98 µM

activity, negative = inhibition, inactive:
COc1ccccc1-c1cncnc1NCc1cccnc1 3.29% [at 2.29 µM]
COc1ccc(COC(=O)N/N=C2/C[C@@H](O)[C@@H](O)[C@@H]3[C@H]4C(=O)N(c5ccc(F)cc5F)C(=O)[C@@H]4CC[C@@H]23)cc1 -15.8% [at 11.4 µM]
c1nc(NCCc2cnc[nH]2)c2[nH]cnc2n1 -20.1% [at 11.4 µM]
c1cncc(CNc2ccnc(-c3ccc4c(c3)OCO4)n2)c1 -9.36% [at 2.29 µM]
NS(=O)(=O)c1ccc(N=Nc2c(O)c(C(=O)O)cc3ccccc23)cc1 -28.9% [at 11.4 µM]
COc1ccc2[nH]cc(CCNc3cc(-c4ccc(C(=O)N(C)C)cc4)ncn3)c2c1 8.96% [at 2.29 µM]
CN(C)c1ccc(-c2ccc3ncnc(N4CCNCC4)c3c2)cc1 6% [at 2.29 µM]
O=C(O)Cn1ccnc1[N+](=O)[O-] 9.22% [at 11.4 µM]
NC(=S)SCCC(=O)O -6.98% [at 11.4 µM]
Cn1ccnc1C[C@@](C)(O)c1ccccc1 4.93% [at 11.4 µM]
